The target of assay [1] is Cellular tumor antigen p53 (Homo sapiens) (UniProt P04637). The experiment in a line: TOX21_p53_BLA_p4_ratio: Tox21 HCT-116 p53 Agonism Beta-lactamase Assay, Ratio, Phase 4 (AID 2283601). In short, it runs like this:
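HCT-116 p53 beta-lactamase reporter cells (4000/well) preincubated 5 h, then compound (217-fold dilution of DMSO stock) for 16 h at 37C. CCF4-AM substrate added 2 h at room temperature; 460/530 nm emission ratio fitted upward versus DMSO.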

Assay [2] is described as follows: ACEA_AR_agonist_AUC_viability: ACEA Biosciences xCELLigence Real-Time Cell Analysis on Androgen Receptor Agonism for Viability (AID 2283775).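 For AC50: viability read 80 hours after compound addition.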 The essentials: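 Real-time impedance tracking of 22Rv1 growth, readings every 5 min for 5 h then hourly; area-under-curve viability endpoint at 80 hours, relative to DMSO. Compounds at eight concentrations, 1:4 steps, top 100 uM, n = 2.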

A short description of assay [3]: ACEA_ER_AUC_viability: ACEA Biosciences xCELLigence Real-Time Cell Analysis on Estrogen Receptor Agonism for Viability (AID 2283782).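 Note: continuous compound exposure with impedance area under curve over 80 h; hit means loss of impedance signal meaning reduced cell growth or viability.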 The essentials: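 T47D cells preconditioned in phenol red-free RPMI with charcoal-stripped FBS, then dosed with 8-point 1:4 series from 100 uM (up to 0.5% DMSO). Impedance monitored up to ~80 h; area-under-curve loss versus DMSO taken as viability.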

Assay [4] can be described thus: STM_H9_OrnCyssISnorm_ratio: Stemina devTOX quickPredict H9 human embryonic stem cell (hESC)-based Assay for Ornithine (ORN):Cystine (CYSS) Ratio (AID 2283714). In short, it runs like this:
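Undifferentiated H9 hESCs exposed 72 h, media and compound replaced every 24 h; final 24-h conditioned media deproteinized and analysed by UPLC-HRMS against C13 spike-ins. Value is the internal-standard-normalized ORN/CYSS ratio versus 0.1% DMSO.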

The target of a further assay is AR (gene 367) (UniProt P10275). The experiment in a line: ACEA_AR_agonist_80hr: ACEA Biosciences xCELLigence Real-Time Cell Analysis on Androgen Receptor Agonism for Proliferation (AID 2283783).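 Note: hits increase impedance growth signal above DMSO baseline.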 The essentials:
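Proliferation of 22Rv1 prostate cancer cells tracked by electrical impedance, endpoint taken at 80 hours after dosing. Eight-point 1:4 dilutions from 100 uM maximum final, duplicate; testosterone and MG132 as positive controls, assay media as negative.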

Assay [5] can be described thus: CEETOX_H295R_MTT_cell_viability: Viability Assessment in the CeeTox HT-H295R MTT Assay (AID 2283718; active = hit-call score of the fitted dose curve at least 0.9, where 1 is the maximum; inactive = score below 0.9). In short, it runs like this:
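Human H295R adrenal cells, prestimulated 48 h with 10 uM forskolin, were exposed 48 h to chemicals in 0.1% DMSO. Viability was measured in the same wells by MTT (0.5 mg/ml, 4 h, 37 C), absorbance 570/650 nm, as percent of controls.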

Assay [6] concerns Thyroperoxidase (TPO), gene 54314. Description: CCTE_Simmons_AUR_rTPO: CCTE's Amplex UltraRed Assay for Thyroperoxidase (TPO) Inhibition, Simmons Lab (AID 2283662).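 For AC50: potency for loss of signal meaning inhibition of peroxidase activity.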 In short, it runs like this:
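Rat thyroid microsomes (5 ug protein) with 25 uM Amplex UltraRed and 300 uM H2O2 in 200 mM phosphate buffer, 30 min at 37C in dark; fluorescence 544/590 nm. Eight concentrations, 5 nM–87.5 uM final, 0.5% DMSO, triplicate biological replicates.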

The nature of assay [7]: CCTE_Simmons_CellTiterGLO_HEK293T: Viability Assessment in CCTE's Assays for Thyroperoxidase (TPO) Inhibition, Simmons Lab (AID 2283665).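 For AC50: cells exposed to compound for 24 h before readout; actives reduce ATP signal below DMSO vehicle meaning cytotoxicity.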 In short, it runs like this:
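HEK293T cells in DMEM with 1% FBS, dosed 24 h at 37C with 8 concentrations, 5 nM–87.5 uM final, 0.5% DMSO. ATP measured by CellTiter Glo luminescence; loss of signal vs DMSO, three biological replicates.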
(ATP-based viability assays read luminescence as a measure of living cells.)

The target of assay [8] is Luciferin 4-monooxygenase (Photinus pyralis) (UniProt P08659). The experiment in a line: CCTE_Simmons_QuantiLum_inhib_2: CCTE's Firefly Luciferase Inhibition Assay, Simmons Lab (AID 2283767).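 For AC50: potency for inhibitors that lower luciferase luminescence relative to DMSO.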 The essentials: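 Cell-free recombinant firefly luciferase (5 ng/well) in 200mM potassium phosphate with 1 mg/ml BSA, 30 min at 37C with 8 concentrations from 5 nM to 87.5 uM [final], 0.5% DMSO. Luminescence read after D-luciferin (150uM)/dATP (147uM) reagent injection, pH 7.8; triplicates.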

In assay [9] the test system is chicken Androgen Receptor (AR), gene 422165. Description: ATG_chAR_XSP1: Attagene TRANS-FACTORIAL Multi-Species (XSP1) HepG2 Assay for chicken Androgen Receptor (AR) (AID 2283768). In short, it runs like this:
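HepG2 cells transiently transfected with multiplexed GAL4-UAS reporter units expressing chimeric chicken AR-Gal4; 3 nM 6-alpha-fluorotestosterone for partial AR stimulation; 24 h after dosing, reporter mRNA by RT-PCR and capillary electrophoresis, gain-of-signal versus DMSO.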

Assay [10] concerns frog Androgen Receptor (AR), gene 399456. Description: ATG_frAR_XSP1: Attagene TRANS-FACTORIAL Multi-Species (XSP1) HepG2 Assay for frog Androgen Receptor (AR) (AID 2283770).
In assay [11] the test system is zebrafish Androgen Receptor (AR), gene 100005148. Description: ATG_zfAR_XSP1: Attagene TRANS-FACTORIAL Multi-Species (XSP1) HepG2 Assay for zebrafish Androgen Receptor (AR) (AID 2283771). In short, it runs like this:
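HepG2 cells were transiently transfected with a zebrafish AR-GAL4 reporter system and partially stimulated with 3 nM 6-alpha-fluorotestosterone. Reporter mRNA was measured after 24 h dosing by RT-PCR with capillary electrophoresis, and gain-of-signal was fitted relative to DMSO.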

In assay [12] the target is zebrafish Estrogen Receptor (ESR1), esr1 (gene 259252) (UniProt P57717). The experiment in a line: ATG_zfER1_XSP1: Attagene TRANS-FACTORIAL Multi-Species (XSP1) HepG2 Assay for zebrafish Estrogen Receptor (ESR1) (AID 2283772). The essentials: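 Exogenous chimeric receptor-GAL4 activity is measured in transiently transfected human HepG2 liver cells after 24 h compound exposure. Reporter transcripts are detected by RT-PCR and fluorescent capillary electrophoresis, analysed for signal gain relative to DMSO.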

Assay [13] relates to zebrafish Estrogen Receptor (ESR2B), gene 317733. The experiment in a line: ATG_zfER2b_XSP1: Attagene TRANS-FACTORIAL Multi-Species (XSP1) HepG2 Assay for zebrafish Estrogen Receptor (ESR2B) (AID 2283773). In short, it runs like this: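 HepG2 cells transiently transfected with GAL4-UAS reporter units for chimeric zebrafish ER2b-Gal4, with 3 nM 6-alpha-fluorotestosterone present; reporter mRNA measured 24 h after dosing by RT-PCR and capillary electrophoresis, gain versus DMSO.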

Assay [14] has as its system frog Estrogen Receptor (ESR2), gene 100174814. Description: ATG_frER2_XSP1: Attagene TRANS-FACTORIAL Multi-Species (XSP1) HepG2 Assay for frog Estrogen Receptor (ESR2) (AID 2283774). In short, it runs like this: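 HepG2 cells transiently transfected with GAL4-UAS reporter units expressing chimeric frog ER-Gal4; 3 nM 6-alpha-fluorotestosterone present. After 24 h dosing, reporter mRNA quantified by RT-PCR and capillary electrophoresis; gain-of-signal fitted relative to DMSO.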

Assay [15] relates to frog Estrogen Receptor (ESR1), gene 398734. The experiment in a line: ATG_frER1_XSP1: Attagene TRANS-FACTORIAL Multi-Species (XSP1) HepG2 Assay for frog Estrogen Receptor (ESR1) (AID 2283777). The essentials:
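HepG2 cells transiently transfected with frog ER–GAL4 chimera and GAL4-UAS reporter, with 3 nM 6-alpha-fluorotestosterone present; 24 h dosing, reporter mRNA quantified by RT-PCR and capillary electrophoresis, gain of signal versus DMSO.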

Assay [16] deals with zebrafish Estrogen Receptor (ESR2A), gene 317734. The experiment in a line: ATG_zfER2a_XSP1: Attagene TRANS-FACTORIAL Multi-Species (XSP1) HepG2 Assay for zebrafish Estrogen Receptor (ESR2A) (AID 2283778). In short, it runs like this: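 HepG2 cells transiently transfected with GAL4-UAS reporter units driven by a zebrafish ESR2A–Gal4 chimera; 24 h compound exposure with 3 nM 6-alpha-fluorotestosterone present. Reporter mRNA measured by RT-PCR with fluorescent capillary electrophoresis, fitted positive versus DMSO.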

Assay [17] concerns the target chicken Estrogen Receptor (ESR1), ESR1 (gene 396099) (UniProt P06212). The experiment in a line: ATG_chERa_XSP1: Attagene TRANS-FACTORIAL Multi-Species (XSP1) HepG2 Assay for chicken Estrogen Receptor (ESR1) (AID 2283779). The essentials:
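HepG2 cells transiently transfected with GAL4-UAS reporter units for chimeric chicken ERα-Gal4, dosed 24 h with 3 nM 6-alpha-fluorotestosterone present. Reporter mRNA by RT-PCR and capillary electrophoresis; gain-of-signal fit versus DMSO.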

Assay [18] addresses Estrogen receptor (Homo sapiens) (UniProt P03372). The experiment in a line: ATG_hERa_XSP1: Attagene TRANS-FACTORIAL Multi-Species (XSP1) HepG2 Assay for human Estrogen Receptor (ESR1) (AID 2283780). In short, it runs like this:
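HepG2 cells transiently transfected with GAL4-UAS reporter units and chimeric NR-Gal4 constructs; 24 h after dosing, reporter mRNA quantified by RT-PCR and capillary electrophoresis. Medium contained 3 nM 6-alpha-fluorotestosterone; activity fitted as gain-of-signal versus DMSO.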

In assay [19] the test system is turtle Estrogen Receptor (ESR1), gene 101933533. Description: ATG_trERa_XSP1: Attagene TRANS-FACTORIAL Multi-Species (XSP1) HepG2 Assay for turtle Estrogen Receptor (ESR1) (AID 2283781). The essentials: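 Turtle ERa as a GAL4 chimera in transiently transfected HepG2 cells; reporter mRNA quantified 24 h after dosing by RT-PCR and capillary electrophoresis. 3 nM 6-alpha-fluorotestosterone present; gain of signal versus DMSO.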

Structures are written as SMILES. Values joined by “and” are separate entries in the source; they are usually repeats but may differ in a detail not shown here. Identical values can stand only once. Results filed as inconclusive are left out. Active and inactive are the calls of the source. Rule for the calls, unless noted: active = hit-call score of the fitted dose curve at least 0.9, where 1 is the maximum; inconclusive = response in the unintended direction; inactive = score below 0.9.

Chain of Luciferin 4-monooxygenase (Photinus pyralis) (P08659 whole entry, looked up): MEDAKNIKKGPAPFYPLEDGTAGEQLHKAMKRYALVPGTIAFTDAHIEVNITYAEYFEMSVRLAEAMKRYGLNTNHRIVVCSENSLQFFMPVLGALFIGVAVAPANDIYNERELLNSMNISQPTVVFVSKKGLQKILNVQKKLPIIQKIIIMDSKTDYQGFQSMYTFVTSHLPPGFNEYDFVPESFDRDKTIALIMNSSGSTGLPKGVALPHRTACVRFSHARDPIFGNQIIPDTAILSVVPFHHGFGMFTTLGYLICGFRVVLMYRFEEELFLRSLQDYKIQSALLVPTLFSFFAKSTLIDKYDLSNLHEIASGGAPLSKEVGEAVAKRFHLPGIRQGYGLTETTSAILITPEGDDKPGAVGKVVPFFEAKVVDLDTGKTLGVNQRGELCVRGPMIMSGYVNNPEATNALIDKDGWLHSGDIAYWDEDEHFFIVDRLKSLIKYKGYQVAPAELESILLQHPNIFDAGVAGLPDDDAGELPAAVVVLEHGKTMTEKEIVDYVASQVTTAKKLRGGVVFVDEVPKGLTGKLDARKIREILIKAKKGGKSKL
Chain of Cellular tumor antigen p53 (Homo sapiens) (P04637 whole entry, looked up): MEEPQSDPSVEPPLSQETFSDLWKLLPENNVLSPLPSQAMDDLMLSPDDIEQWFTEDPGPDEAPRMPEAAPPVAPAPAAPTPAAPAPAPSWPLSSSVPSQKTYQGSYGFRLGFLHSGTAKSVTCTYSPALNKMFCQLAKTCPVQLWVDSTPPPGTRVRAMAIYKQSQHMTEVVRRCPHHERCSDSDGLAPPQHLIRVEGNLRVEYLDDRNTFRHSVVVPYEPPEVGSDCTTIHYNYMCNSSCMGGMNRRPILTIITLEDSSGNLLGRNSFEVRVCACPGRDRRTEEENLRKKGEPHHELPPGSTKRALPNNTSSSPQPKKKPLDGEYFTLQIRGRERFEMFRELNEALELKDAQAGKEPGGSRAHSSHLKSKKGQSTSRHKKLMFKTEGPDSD
Chain of AR (gene 367) (P10275 whole entry, looked up): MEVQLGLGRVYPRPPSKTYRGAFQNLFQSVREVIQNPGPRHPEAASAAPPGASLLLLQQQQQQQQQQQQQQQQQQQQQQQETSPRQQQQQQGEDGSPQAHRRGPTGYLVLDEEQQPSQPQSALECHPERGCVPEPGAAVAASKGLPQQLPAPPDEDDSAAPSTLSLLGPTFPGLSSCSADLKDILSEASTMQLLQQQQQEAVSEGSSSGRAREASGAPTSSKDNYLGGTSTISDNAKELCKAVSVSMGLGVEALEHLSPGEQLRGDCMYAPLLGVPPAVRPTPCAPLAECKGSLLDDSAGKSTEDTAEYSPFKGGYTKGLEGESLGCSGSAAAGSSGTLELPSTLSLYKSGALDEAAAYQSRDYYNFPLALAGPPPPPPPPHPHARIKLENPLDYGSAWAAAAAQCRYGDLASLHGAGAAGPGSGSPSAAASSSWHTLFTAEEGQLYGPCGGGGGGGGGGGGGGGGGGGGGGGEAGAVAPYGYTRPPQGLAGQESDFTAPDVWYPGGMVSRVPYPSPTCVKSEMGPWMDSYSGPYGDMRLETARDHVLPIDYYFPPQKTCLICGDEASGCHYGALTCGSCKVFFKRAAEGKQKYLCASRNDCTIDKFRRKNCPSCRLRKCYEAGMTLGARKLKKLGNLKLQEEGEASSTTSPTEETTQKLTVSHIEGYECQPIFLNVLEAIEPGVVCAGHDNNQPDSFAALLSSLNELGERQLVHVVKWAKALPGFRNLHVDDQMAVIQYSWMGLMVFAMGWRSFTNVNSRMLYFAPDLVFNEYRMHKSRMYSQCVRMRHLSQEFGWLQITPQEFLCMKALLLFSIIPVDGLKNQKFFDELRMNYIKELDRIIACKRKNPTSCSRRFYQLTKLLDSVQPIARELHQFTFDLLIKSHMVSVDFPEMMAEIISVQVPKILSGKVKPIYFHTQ
Chain of zebrafish Estrogen Receptor (ESR1), esr1 (gene 259252) (P57717 whole entry, looked up, the tested form may be a part): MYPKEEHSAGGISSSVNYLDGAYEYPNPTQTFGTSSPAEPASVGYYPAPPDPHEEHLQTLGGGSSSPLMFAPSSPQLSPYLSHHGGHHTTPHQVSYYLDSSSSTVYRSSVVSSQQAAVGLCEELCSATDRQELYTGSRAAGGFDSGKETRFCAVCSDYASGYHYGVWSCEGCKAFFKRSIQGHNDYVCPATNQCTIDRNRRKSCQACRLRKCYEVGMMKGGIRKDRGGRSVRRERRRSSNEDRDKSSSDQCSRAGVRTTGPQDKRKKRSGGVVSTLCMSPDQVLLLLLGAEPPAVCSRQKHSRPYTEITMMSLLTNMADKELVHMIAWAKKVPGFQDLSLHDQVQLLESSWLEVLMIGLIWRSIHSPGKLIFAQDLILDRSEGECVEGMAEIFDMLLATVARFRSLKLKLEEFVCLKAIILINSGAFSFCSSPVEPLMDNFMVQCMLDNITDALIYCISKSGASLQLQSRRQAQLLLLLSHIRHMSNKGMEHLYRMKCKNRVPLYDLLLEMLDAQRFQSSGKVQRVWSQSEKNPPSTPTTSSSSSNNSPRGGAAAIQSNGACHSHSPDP
Chain of Estrogen receptor (Homo sapiens) (P03372 whole entry, looked up, the tested form may be a part): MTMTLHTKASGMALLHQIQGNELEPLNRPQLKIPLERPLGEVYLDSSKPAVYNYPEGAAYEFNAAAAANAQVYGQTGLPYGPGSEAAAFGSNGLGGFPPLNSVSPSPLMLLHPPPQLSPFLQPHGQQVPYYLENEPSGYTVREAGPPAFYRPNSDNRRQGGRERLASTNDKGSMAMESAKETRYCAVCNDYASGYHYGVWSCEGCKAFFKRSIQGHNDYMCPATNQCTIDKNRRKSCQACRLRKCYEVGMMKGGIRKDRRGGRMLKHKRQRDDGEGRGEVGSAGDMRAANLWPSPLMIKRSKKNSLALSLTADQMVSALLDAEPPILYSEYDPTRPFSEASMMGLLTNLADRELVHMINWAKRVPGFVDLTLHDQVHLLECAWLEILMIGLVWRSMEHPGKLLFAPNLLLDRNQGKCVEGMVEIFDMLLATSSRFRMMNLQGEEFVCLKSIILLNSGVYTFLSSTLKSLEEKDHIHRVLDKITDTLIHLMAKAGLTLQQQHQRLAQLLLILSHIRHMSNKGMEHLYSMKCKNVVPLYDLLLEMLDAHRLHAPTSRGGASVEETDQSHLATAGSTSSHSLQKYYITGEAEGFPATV
Chain of chicken Estrogen Receptor (ESR1), ESR1 (gene 396099) (P06212 whole entry, looked up, the tested form may be a part): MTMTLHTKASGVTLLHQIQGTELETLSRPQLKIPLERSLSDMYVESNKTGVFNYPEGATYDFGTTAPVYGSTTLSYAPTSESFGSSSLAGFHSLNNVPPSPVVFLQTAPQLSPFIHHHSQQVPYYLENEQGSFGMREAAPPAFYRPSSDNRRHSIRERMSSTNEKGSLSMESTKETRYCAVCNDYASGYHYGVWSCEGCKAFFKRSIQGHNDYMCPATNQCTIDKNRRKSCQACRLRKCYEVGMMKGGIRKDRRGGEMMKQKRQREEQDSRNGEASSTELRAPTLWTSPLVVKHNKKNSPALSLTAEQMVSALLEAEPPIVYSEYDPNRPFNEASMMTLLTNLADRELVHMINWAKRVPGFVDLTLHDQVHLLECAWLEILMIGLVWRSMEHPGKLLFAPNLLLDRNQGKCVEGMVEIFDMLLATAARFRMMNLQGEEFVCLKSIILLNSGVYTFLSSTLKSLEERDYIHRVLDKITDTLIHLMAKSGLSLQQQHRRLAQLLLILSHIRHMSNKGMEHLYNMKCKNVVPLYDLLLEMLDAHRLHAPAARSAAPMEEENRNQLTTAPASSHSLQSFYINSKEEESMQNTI

Usually AC50 stands for the concentration giving half of the maximal activity seen. `CCc1cc(Cc2cc(CC)c(N)c(CC)c2)cc(CC)c1N`: the outcome in [1] and in assay [2] was inactive. In addition, the AC50 in [3] is 68.3 µM (active).

Consider `CCN=c1cc2oc3cc(NCC)c(C)cc3c(-c3ccccc3C(=O)OCC)c-2cc1C`, for which the AC50 was 35.8 µM (active) and 44.5 µM (active) in [1]; 0.0769 µM (active) in assay [4]; 0.0138 µM (active) in [2]; 5.61 µM (active) in [3]. In addition, the call in the assay with AR (gene 367) was inactive.

With `O=C1C=CC(=O)N1c1ccccc1`, in assay [1], the AC50 was 77.5 µM (active). The call in [5], in assay [2] and in assay [3] was inactive.

On to `Cc1cc(=O)[nH]c(C(C)C)n1`, for which the outcome in [1] and in [3] was inactive.

As to `CCC(Cc1c(I)cc(I)c(N)c1I)C(=O)O` (stereo not drawn), the outcome in assay [1] and in [2] was inactive.

Regarding `CCC(=O)OC(C)c1ccccc1` (stereo not drawn), the result in [1] was inactive. The AC50 in assay [3] is 79.9 µM (active).

Turning to `CC(C)Nc1ccc(NC(C)C)c2c1C(=O)c1ccccc1C2=O`, the result in [1] and in assay [2] was inactive.

Take `Cc1cc(O)c(C(C)(C)C)cc1C(C)(C)C`: the values for the AC50 in assay [1] and in [3] were 44.8 µM (active) and 23.2 µM (active), respectively. In [5], the molecule was called inactive.

For `CCCCCCCCCCCCCCCCC`, the result in [1] and in assay [3] was inactive.

Turning to `CC(=O)CCC(C)C`, the result in [1] and in assay [2] was inactive.

For `CC(O)C#CC(C)O` (stereo not drawn), the result in assay [1] was inactive. Further, the AC50 in assay [3] is 26.7 µM (active).

`O=C(c1ccccc1)c1ccc(O)cc1O`: the result in [1], in assay [7], in assay [8] and in assay [11] was inactive. The AC50 is 6.04 µM (active) and 5.41 µM (active) in assay [6]; 1.98 µM (active) in assay [9]; 3.28 µM (active) in assay [10]; 4.2 µM (active) in assay [12]; 2.7 µM (active) in [13]; 1.05 µM (active) in [14]. The AC50 is 0.652 µM (active) in [15]; 1.65 µM (active) in assay [16]; 1.55 µM (active) in assay [17]; 3.15 µM (active) in [18]; 2.24 µM (active) in assay [19].

In the case of `CCCCCCCCn1sc(Cl)c(Cl)c1=O`, the outcome in assay [1] was inactive. The AC50 in assay [2] was 21.3 µM (active); in assay [3] it was 1.99 µM (active).

Regarding `Cc1ccc(O)c(-n2nc3ccccc3n2)c1`, the result in assay [1], in [6] and in assay [2] was inactive. The values for the AC50 in assay [7] and in assay [8] were 21 µM (active) and 1.54 µM (active), respectively.

As to `CCN=C1C=CC(=C(c2ccc(N(CC)CC)cc2)c2ccc(N(CC)CC)cc2)c2ccccc21`, the AC50 in assay [1] is 50 µM (active); in [6] it was 33.4 µM (active); in [7], 1.72 µM (active); in assay [4], 0.151 µM (active); in [8] it was 7.95 µM (active); in assay [3], 5.37 µM (active). In assay [2], the result was inactive.

With `CC(C)(C)c1cc(CCC(=O)NCCCCCCNC(=O)CCc2cc(C(C)(C)C)c(O)c(C(C)(C)C)c2)cc(C(C)(C)C)c1O`, the molecule was called inactive in assay [5].

Consider `Brc1nc2ccccc2s1`, for which the outcome in [1] and in [3] was inactive.

For the molecule `CC1CCCCC1`, in assay [5], the molecule was classed as inactive.

Values taken from PubChem BioAssay (EPA / NIEHS).
